The results in this text go back to PubChem BioAssay AID686979 (National Center for Advancing Translational Sciences (NCATS), 2013).

Out of some 420,000 compounds screened, about 50,000 (12%) were called active. Where a call stands in place of a potency, no number is given. Another 26% or so got no clear call; they are omitted. Calls follow the shape of the dose curve; as a rule, active = well fitted inhibition curve with a large enough effect; inconclusive = small, poorly fitted or top-dose-only effect; inactive = flat fitted curve, though single readings scatter. This excerpt belongs to a sample that is enriched for actives.
Potency is read from the fitted curve at half-maximal effect.

The test can be described thus: qHTS for Inhibitors of human tyrosyl-DNA phosphodiesterase 1 (TDP1): qHTS in cells in presence of CPT. Also: nearly all actives have a fitted effect of over 55% in size. As to conditions: chicken DT40 Tdp1-/-;hTDP1 cells + 20 nM CPT, ATP luminescence, 48 h; series mostly up to 46.2 µM. In short, it runs like this: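 Cell growth measured by CellTiter-Glo luminescence after a minimum 48 h, 37 C compound exposure with 20 nM CPT in Tdp1-knockout DT40 cells stably expressing hTDP1, seeded 400/well; qHTS titration format.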
(In general: Quantitative high-throughput screening tests each substance at several concentrations.)
Consider `CSCCC(NC(=O)COc1ccccc1)C(=O)OCCOc1ccc(Br)cc1` (stereo unspecified), for which the Potency result is “inactive”.
The same measure for `C/C(CC(=O)NC(C)(C)C)=N\NC(=O)c1ccco1`: “inactive”; for `COC(=O)c1ccc([C@@H](O)[C@H](C)C(=O)CC(=O)OC(C)(C)C)cc1`: “inactive”; for `CC(NCC(=O)Nc1ccccc1C(=O)NC1CC1)c1ccccc1Cl` (stereo unspecified): “inactive”.
For `O=C(CSc1ncnc2c1oc1ccccc12)NC1CCCC1` the value was “inactive”.
`COc1ccccc1-n1cn[nH]c1=S`: the Potency was 29.1 µM (active).
In the case of `O=C(NCc1ccc2c(c1)OCO2)c1ccc2c(c1)C(=O)N(CC1CCCO1)C2=O` (stereo unspecified), the Potency entry is “inactive”.
Regarding `CC(Sc1nnc(CNC(=O)c2ccccc2F)n1C)C(=O)Nc1nccs1` (stereo unspecified), the Potency result was “inactive”.
For `COc1ccc(C(=O)Nc2cccnc2)cc1C(=O)Nc1cccnc1` the value was “inactive”; for `CCCS(=O)(=O)N1CCN=C1SCc1cccc(F)c1`, “inactive”; for `Cc1ccc(OCC(=O)Oc2ccccc2[N+](=O)[O-])cc1`, “inactive”.
For `O=C(Nc1c[nH]c(=O)[nH]c1=O)OCc1ccccc1` the value was “inactive”; for `CCOc1ccccc1CNC(=O)C1CCCN(S(=O)(=O)c2ccc3c(ccn3C)c2)C1` (stereo unspecified), 14.6 µM (active).
Regarding `Cc1cccc(NC(=O)c2cccc(C(=O)Nc3cccc(C)c3C)n2)c1C`, the Potency entry was “inactive”.
The same measure for `CC(=O)Nc1ccc(-c2ccnc3c2CC(C(=O)NC(C)C)O3)cc1` (stereo unspecified): “inactive”; for `O=C(CCC1N=C2c3ccccc3N=C(SCc3ccccc3F)N2C1=O)NCCc1ccccc1` (stereo unspecified): “inactive”.
With `COc1ccc(N(Cc2cc3cc(OC)ccc3[nH]c2=O)S(C)(=O)=O)cc1`, the Potency entry is “inactive”.
For `C=C(C)CNC(=S)N/N=C/c1ccccc1OCC(=O)O` the value was “inactive”.
Take `FC(F)(F)C1CCCN(c2nsc3ccccc23)C1` (stereo unspecified): the Potency was 2.31 µM (active).
The same measure for `Cn1c(C(=O)N2CCC(C(N)=O)CC2)cc2c(=O)n(C)c3ccccc3c21`: “inactive”; for `Cc1ccccc1S(=O)(=O)N1[C@@H](c2cccc(Cl)c2)C(C(=O)O)=CC[C@H]1c1ccc(Cl)cc1`: “inactive”.
As to `CCNC(=O)CCc1nc(-c2ccc(C)cc2)no1`, the Potency entry is “inactive”.
As to `CCOC(=O)CSc1nc2c(c(=O)n(C)c(=O)n2C)n1Cc1ccccc1F`, the Potency result was “inactive”.
The same measure for `C#CCN(C[C@H]1[C@H](OC(=O)NC2CCCC2)[C@H](OC(=O)NC2CCCC2)C[C@H]2C(=O)N(c3ccccc3)C(=O)[C@@H]12)S(=O)(=O)c1ccc(C)cc1`: “inactive”; for `O=C(O)C#Cc1cccc2ccccc12`: “inactive”; for `C=CCNC(=S)N1CCN(CCN=Cc2c(C)[nH]n(-c3ccc([N+](=O)[O-])cc3)c2=O)CC1`: “inactive”.
For `CC(=O)NCCC(=O)Nc1cc(S(=O)(=O)N2CCOCC2)ccc1N1CCOCC1` the value was “inactive”; for `Cc1nn(CC(=O)N/N=C/c2ccc(F)cc2)c(C)c1[N+](=O)[O-]`, “inactive”; for `O=C(Nc1ccc(-c2ccc3nncn3n2)cc1)C1CCCCC1`, “inactive”.
As to `Cc1ccnc(NC(=O)CCCOc2ccccc2)c1`, the Potency entry was “inactive”.
For the molecule `Cc1cc(S(=O)(=O)N2CCOCC2)ccc1OCC(=O)N1CCOCC1`, the Potency entry is “inactive”.
For `COc1ccccc1N1CCN(S(=O)(=O)c2ccc3c(c2)NC(=O)CS3)CC1` the value was “inactive”; for `CCCCn1c(N)c(N(CCOC)C(=O)CSCC(=O)Nc2cccc(C)c2)c(=O)[nH]c1=O`, “inactive”.
The same measure for `CCCC(=O)N1CCC(CCC(=O)NC2CC2)CC1`: “inactive”; for `Cc1ccccc1C#CC1=CC(=O)CC(C)(C)C1`: 20.6 µM (active).
As for `CCCC(C(=O)n1nc(C)cc1C)C(NS(=O)(=O)c1ccc(C)cc1)c1ccccc1` (stereo unspecified), the Potency is 16.4 µM (active).
The same measure for `COc1ccc(OC)c(S(=O)(=O)Nc2c(C)nn(C)c2C)c1`: “inactive”.
The same measure for `COc1ccc(-c2c(C)nn3c(N4CCC(C(=O)N5CCCCC5)CC4)cc(C)nc23)cc1OC`: “inactive”; for `CC1CCCCC1NC(=O)COc1ccc(C#N)cc1` (stereo unspecified): “inactive”; for `CCOC(=O)c1nnn2c3ccccc3c(=O)n(C)c12`: “inactive”.
The same measure for `Cc1ccc(OCC(=O)Nc2ccc(N3CCN(C(=O)c4ccco4)CC3)cc2)c(C)c1`: 16.4 µM (active); for `CN(C)Cc1c(C(=O)N/N=C/c2ccccc2OCc2ccc(F)cc2)nnn1-c1nonc1N`: “inactive”.
For the molecule `CCN(Cc1ccccc1)C(=O)CCS(=O)(=O)c1ccc2c(c1)oc(=O)n2C`, the Potency result is “inactive”.
For `CCN1C(=NCc2ccc(OC)cc2)N[C@@H](CCc2ccccc2)[C@H](C(=O)NCc2ccc(OC)cc2)[C@H]1C` the value was 18.4 µM (active); for `COc1ccc(NC(=O)Cn2c(=O)n(Cc3ccc(C(=O)NCc4ccccc4Cl)cc3)c(=O)c3ccccc32)cc1`, “inactive”.
For `Oc1[nH]c2ccccc2c1N=Nc1c(F)c(F)c(F)c(F)c1F` the value was 8.2 µM (active); for `Cc1cc(NC(=O)c2ccc(-c3ccc(Cl)cc3)o2)cc(-c2nc3ncccc3o2)c1O`, “inactive”.
In the case of `CCOc1ccc(C(=O)NC2CCN(C(=O)Nc3ccccc3OC)CC2)cc1`, the Potency entry is “inactive”.
As to `COc1cc(C(=O)NC(=S)NCc2ccco2)cc(OC)c1OC`, the Potency is 18.4 µM (active).
Take `CCCc1cc(=O)[nH]c(SCC(=O)Nc2ccc(S(=O)(=O)N3CCCC3)cc2)n1`: the Potency result was “inactive”.
Turning to `O=C(OCC(=O)N1CCOCC1)c1ccc2ccccc2c1`, the Potency result was “inactive”.
Turning to `Cn1c(CCC(=O)Nc2ccccc2F)nnc1SCC(=O)Nc1ccccc1Cl`, the Potency entry is “inactive”.
In the case of `Cc1ccccc1Nc1nc(N)nc(CSc2ccccc2)n1`, the Potency entry is “inactive”.
`COc1cccc(C(=O)Nc2ccc3nc4n(c(=O)c3c2)CCCCC4)c1`: the Potency was 20.6 µM (active).
Take `Cc1oc2ccc(O)c(CN3CCCCC3)c2c1C(=O)Nc1cccc(C(F)(F)F)c1`: the Potency was 11.6 µM (active).
Consider `Cc1cc(C)c(S(=O)(=O)NCC(c2ccc3c(c2)OCO3)N2CCOCC2)c(C)c1` (stereo unspecified), for which the Potency result was “inactive”.
For `CC(C)(C)NC(=O)CSc1nc(-c2ccc(F)cc2)cc(C(F)(F)F)n1`, the Potency is 20.6 µM (active).
For the molecule `CCOC(=O)N1CCN(C(c2ccnc3ccccc23)c2nnnn2-c2c(C)cccc2C)CC1` (stereo unspecified), the Potency entry is “inactive”.
The same measure for `NC(=O)c1ccc(Nc2ccc3c(c2)CCC3)c([N+](=O)[O-])c1`: “inactive”; for `Cc1ccc(Cc2cnc(N)s2)o1`: “inactive”; for `O=C(Nc1ncc([N+](=O)[O-])s1)C1COc2ccccc2O1` (stereo unspecified): 14.6 µM (active).
The same measure for `COc1ccc(N(CC(=O)Nc2ccc(C)cc2C)S(=O)(=O)c2ccccc2[N+](=O)[O-])c(OC)c1`: “inactive”; for `Cc1ccc(NC(=O)C(C)OC(=O)Cc2c[nH]c3ccccc23)cc1S(=O)(=O)N1CCOCC1` (stereo unspecified): “inactive”.
The same measure for `CC(C)(C)N1C(=O)c2c(C(=O)OCc3ccccc3)[nH]c(-c3ccccc3)c2C1=O`: “inactive”; for `Cc1ccc2cccc(NC(=O)c3ccc(OC(C)C)cc3)c2n1`: 18.4 µM (active).
As for `CCOC(=O)COc1ccc([N+](=O)[O-])cc1`, the Potency result is “inactive”.
As to `CCN(CC)c1ccc2c(Nc3ccccc3)c(C=O)c(=O)oc2c1`, the Potency entry was “inactive”.
For `Nc1ncnc2c1ncn2C1CC(O)C(CO)O1` (stereo unspecified) the value was 1.16 µM (active).
For `Cc1nnsc1C(=O)N/N=C/c1ccccc1Cl` the value was “inactive”.
Regarding `COc1ccc(OC)c(-n2cc3c(=O)n(C)c(=O)n(C)c3c2)c1`, the Potency was 16.4 µM (active).
For `CCOC(=O)c1cnc2c(C)cc(Cl)cc2c1NCCc1ccc(OC)c(OC)c1` the value was “inactive”; for `CCc1ccc(-c2nn(-c3ccccc3C)cc2C(=O)N2CCN(C3CCS(=O)(=O)C3)CC2)cc1` (stereo unspecified), “inactive”; for `COc1ccc(-c2cc(C(F)(F)F)n3nc(C(=O)N4CCOCC4)c(Cl)c3n2)cc1`, 16.4 µM (active).
The same measure for `Cc1ccc(C(=O)NC(=S)NCc2cccnc2)cc1`: “inactive”; for `CC1OC(OCC2OC(Oc3c(-c4ccc(O)c(O)c4)oc4cc(O)cc(O)c4c3=O)C(O)C(O)C2O)[C@@H](O)C(O)C1O` (stereo partly specified): “inactive”.
With `CCn1c(SCc2cc(=O)n3ccsc3n2)nc2ccccc21`, the Potency result was “inactive”.
For `CCCOc1ccc(/C(O)=C2/C(=O)C(=O)N(CCN(C)C)C2c2ccc(OC)c(OC)c2)cc1` (stereo unspecified) the value was “inactive”; for `CNC(=S)N/N=C/c1ccc(N2CCOCC2)s1`, 4.61 µM (active); for `C[C@@H]1CN([C@H](C)CO)C(=O)CCCn2cc(nn2)CO[C@H]1CN(C)S(C)(=O)=O`, “inactive”.
The same measure for `CC(C)C(=O)Nc1c2c(nn1-c1ccccc1)CSC2`: “inactive”.
For `CCOC(=O)c1ccc(NC(=O)c2csc3c2CCCCC3)cc1` the value was 25.9 µM (active).
`NNc1nc2c(Cl)cccc2s1`: the Potency entry is “inactive”.
For `CCN(C(=O)COC(=O)c1cc(S(=O)(=O)N2CCc3ccccc32)ccc1OC)C1CCS(=O)(=O)C1` (stereo unspecified), the Potency entry was “inactive”.
`O=C(Cc1cc(=O)[nH][nH]1)N/N=C/c1ccccc1[N+](=O)[O-]`: the Potency entry was “inactive”.
For `CCOc1ccc(C)cc1S(=O)(=O)NC1CCCCCC1`, the Potency entry was “inactive”.
Regarding `Cc1ccc(NC(=O)CSc2nc3c(c(=O)[nH]2)CN(Cc2ccc4c(c2)OCO4)CC3)cc1C`, the Potency entry was “inactive”.
With `O=C(NCc1ccccc1)C1CCN(S(=O)(=O)c2ccc3[nH]c(=O)ccc3c2)CC1`, the Potency result was “inactive”.
Consider `C/C=C/C=C/C(=O)O`, for which the Potency entry is “inactive”.
Turning to `CCCCn1c(N)c(N(CCOC)C(=O)c2cccc(OCc3ccccc3)c2)c(=O)[nH]c1=O`, the Potency result is “inactive”.
The same measure for `COc1cc(/C=C2\CCCc3c2nc2ccccc2c3C(=O)O)cc(Cl)c1O`: “inactive”.
Regarding `COc1ccc(CS(=O)/C(Cl)=C(/Cl)C(=O)Nc2ccc(OC)nc2)cc1` (stereo unspecified), the Potency was 0.0184 µM (active).
The same measure for `COc1ccc(OC)c(Cc2nnc(CCC(=O)NC3CCCC3)o2)c1`: “inactive”.
With `Cc1ccc(NS(=O)(=O)c2cccs2)cc1S(=O)(=O)N1CCCCCC1`, the Potency entry was “inactive”.
The same measure for `Cc1cc2c(cc1C)NC(c1ccccn1)C1=C(CC(C)(C)CC1=O)N2` (stereo unspecified): “inactive”; for `COCc1cc(C(C)=O)ccc1OC`: “inactive”.
As for `COc1ccc(-c2ccc(CN3C(CC(C)C)C(=O)N(Cc4cn(CC5CCCCC5)nn4)CCS3(=O)=O)cc2)cn1` (stereo unspecified), the Potency was 20.6 µM (active).
Regarding `COc1ccc(-n2c(=O)[nH]c3cc(C(=O)NCCc4ccc(OC)c(OC)c4)ccc3c2=O)c(OC)c1`, the Potency entry is “inactive”.
The same measure for `Cc1ccc(NC(=O)c2sc3nc(N)c(C#N)cc3c2N)cc1`: “inactive”.
For `O=C(CSc1ccsc1[N+](=O)[O-])N1CCCCC1` the value was “inactive”; for `CCCn1cc(S(=O)(=O)c2ccc(C)cc2)c(=O)c2cc(OCC)ccc21`, “inactive”.
The same measure for `COc1ccc(C2Nc3ccccc3C(=O)N2c2ccc(F)cc2)cc1Cn1nnc2ccccc21` (stereo unspecified): “inactive”.
